The supplement of paper PMC11219838

test system: Caenorhabditis elegans L1 (N2); test: survival and reproduction score of C. elegans L1 (0: 0-10 living worms, 1: 11-20, 2: 21-50, 3: >50, 4: overgrown) (score 0-4); higher = more worms, less nematicidal, active = 1 or less; extreme values may be limits of the assay; conditions: 60 µM; 6 days; temperature: 20 °C
How it was run: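 Synchronized C. elegans N2 L1s (about 20 per well) were grown in 96-well plates in liquid NGM with E. coli HB101 and compound at 60 µM final (0.6% v/v DMSO), shaken sealed at 200 rpm and 20 °C for 6 days. The ordinal score for survival and reproduction counted living worms per well under a dissection microscope. The scale ran 0 (0–10 worms) to 4 (overgrown, starved), averaged over two biological replicates.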

| Structure (SMILES) | survival and reproduction score |
| --- | --- |
| COc1nc(C)ccc1-c1noc(-c2ccccc2Cl)n1 | 4 (inactive) |
| Cc1ccccc1OCc1nc(-c2ccc3c(c2)OCO3)no1 | 4 (inactive) |
| COc1ccc(Cl)cc1-c1nc(-c2ccc3c(c2)OCO3)no1 | 4 (inactive) |
| Cc1ccc(Cl)cc1NC(=O)CSc1nnc(-c2ccncc2)o1 | 4 (inactive) |
| Clc1ccccc1OCc1nc(-c2ccccn2)no1 | 4 (inactive) |
| O=C(CSc1nnc(-c2ccc(Br)cc2)o1)Nc1cccc2ccccc12 | 4 (inactive) |
| O=C(CSc1nnc(-c2cccc(Br)c2)o1)c1ccccc1 | 4 (inactive) |
| CCCc1ccc(-c2ccc(-c3nc(-c4ccccn4)no3)cc2)cc1 | 4 (inactive) |
| O=C(CSc1nnc(-c2ccc(Br)cc2)o1)NC1CCCC1 | 4 (inactive) |
| COc1ccc(-c2noc(-c3ccccc3C(=O)Nc3ccc(NC(C)=O)cc3)n2)cc1 | 4 (inactive) |
| CCCc1nnc(SCc2nnc(-c3ccccc3)o2)o1 | 4 (inactive) |
| Cc1ccc(-c2noc(-c3cccc(C)c3)n2)cc1 | 0 (active) |
| Fc1ccccc1OCc1nc(-c2ccc(Cl)cc2)no1 | 4 (inactive) |
| CCc1ccc(OCc2nc(-c3ccc(C)cc3)no2)cc1 | 2 (inactive) |
| Cc1cccc(OC(C)c2nc(-c3cccnc3)no2)c1 (centres undefined) | 4 (inactive) |
| Clc1cccc(-c2nc(-c3ccc4c(c3)OCO4)no2)c1 | 4 (inactive) |
| COc1cccc(OCc2nc(-c3cccc(C)c3)no2)c1 | 4 (inactive) |
| CC(C)(Oc1ccc(Cl)cc1)c1nc(-c2ccncc2)no1 | 0.5 (active) |
| Cc1ccc(-c2noc(-c3ccc(Br)o3)n2)s1 | 0 (active) |
